Hit rate of the full screen: of about 420,000 compounds, about 50,000 (12%) were called active. Inconclusive results (about 26%) are left out. Calls come from the whole dose curve; as a rule, active = well fitted inhibition curve with a large enough effect; inconclusive = small, poorly fitted or top-dose-only effect; inactive = flat fitted curve, though single readings scatter. Shown is part of a subset that was picked to be rich in actives. Entries that show only a call come without a potency.
Test: qHTS for Inhibitors of human tyrosyl-DNA phosphodiesterase 1 (TDP1): qHTS in cells in presence of CPT; note: nearly all actives have a fitted effect of over 55% in size
Conditions: chicken DT40 Tdp1-/-;hTDP1 cells + 20 nM CPT, ATP luminescence, 48 h; series mostly up to 46.2 µM
In short: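 Chicken DT40 Tdp1-/- cells stably complemented with human TDP1 were seeded at 400 cells/well in medium containing 20 nM camptothecin, exposed to pin-transferred compounds, and grown at 37 °C for at least 48 hr. Viability was read as ATP luminescence.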
Potency is the fitted concentration of half-maximal effect.

SMILES	Potency
CCc1nnc(NC(=O)c2cc(S(=O)(=O)N3CCN(CC)CC3)ccc2Cl)s1	inactive
CC(=O)Nc1ccc(Nc2c3ccccc3nc3ccccc23)cc1	0.326 µM (active)
COc1ccc(N)c(C)c1	inactive
CC(C)NC(=S)NN=C1CCCCCCCCCCC1	13 µM (active)
Cc1cc(C)c2c3c(sc2n1)C(c1ccccc1)C(C#N)=C(N)O3 (configuration not stated)	inactive
CCn1c(COc2cccc(OC)c2)nnc1SCC(=O)N1CCOCC1	inactive
O=C1CC(c2ccccc2)=NN1c1ccc([N+](=O)[O-])cc1	16.4 µM (active)
O=C(CSc1ncn[nH]1)NCc1ccc2c(c1)OCO2	inactive
Cc1ccc(NC(=O)COC(=O)C2C3CC4OC(=O)C2C4C3)cc1Cl (configuration not stated)	inactive
Cc1sc2ccccc2c1CNC[C@H]1O[C@@H](n2ccc(=O)[nH]c2=O)[C@H](O)[C@@H]1O	inactive
O=c1c2c(-c3ccccc3)ccnc2[nH]n1-c1ccccc1	inactive
COc1ccc(C(=O)N2CCCC(C(=O)c3ccccc3OC)C2)cc1OC (configuration not stated)	inactive
O=S(=O)(NC1CC1)c1ccc(Cl)cc1	inactive
COc1ccc(Cl)cc1NC(=O)c1sc2nc3c(cc2c1N)CN(C)CC3	23.1 µM (active)
CCOc1ccc(CNC(=O)CCc2c(C)nn(-c3ccc(N4CCCCC4)nn3)c2C)cc1	25.9 µM (active)
COc1cccc(-c2nc(S(=O)(=O)c3ccc(C)cc3)c(NCc3ccccc3)o2)c1	16.4 µM (active)
Cc1ccc2nc(CNC(=O)c3ccccc3)[nH]c2c1	inactive
Cc1cccc(C(=O)N2CCc3cc(CNC(=O)Cc4ccc(F)cc4)ccc32)c1	16.4 µM (active)
CCOC(=O)c1ccc(NC(=S)Nc2cc(C)cc(C)n2)cc1	inactive
O=C(Nc1ccccc1)C1CC(=O)n2c(nc3ccccc32)N1 (configuration not stated)	inactive
CC(=O)c1nn(-c2ccc(C)cc2)cc1C(=O)c1cccc(Br)c1	inactive

SMILES	Potency
O=C(Nc1cccc(Cl)c1)Nc1ccccc1NS(=O)(=O)c1cccs1	inactive
CN1C2CCC1CC(NC(=O)c1ccc([N+](=O)[O-])cc1)C2 (configuration not stated)	inactive
CN(Cc1nc(-c2cnccn2)no1)Cc1n[nH]c2c1CCCCC2	inactive
CCN(Cc1ccccc1)C(=O)CCS(=O)(=O)c1ccc2c(c1)oc(=O)n2C	inactive
COc1ccc(CCNC(=O)CCn2c(=O)oc3ccccc32)cc1OC	inactive
Cc1ccc(F)cc1S(=O)(=O)Nc1cccc(C(=O)N2CCCC(C(N)=O)C2)c1 (configuration not stated)	inactive
Cc1ccc(-c2nc(CS(=O)(=O)CC(=O)NCc3ccc4c(c3)OCO4)c(C)o2)cc1	inactive
C/C=C1\C2C=C(C)CC1(N)c1ccc(=O)[nH]c1C2 (configuration not stated)	inactive
CN(CCC#N)c1ccc(C=O)cc1	inactive
Cc1cccc(OC(C)C(=O)N2CCc3ccccc3C2)c1 (configuration not stated)	inactive
COc1ccccc1CNCc1cccs1	inactive
C=CCC[C@@H](CCCCC)OC(=O)/C=C/[C@@H](O)[C@H](O)C[C@H](O)CC=C	23.1 µM (active)
Cc1ccc(NC(=O)CSc2nc3c(c(=O)[nH]2)CN(Cc2ccc4c(c2)OCO4)CC3)cc1C	inactive
CCOc1cccc(-n2nnnc2-c2ccc(OC)cc2)c1	2.91 µM (active)
O=C(O)CSCC(=O)Nc1cccc(C(F)(F)F)c1	inactive
Nc1nc(NC(=O)/C=C/c2ccccc2)nn1-c1ccccc1	inactive
O=C(CSc1n[nH]c(-c2cccs2)n1)N1CCCCC1	inactive
COc1ccc(CN2C3CCCC2CC(NC(=O)c2cccc(F)c2)C3)cc1 (configuration not stated)	inactive
CCOc1ccc(S(=O)(=O)N(CC(=O)NCCSCc2ccc(C)cc2)c2ccccc2)cc1	inactive
O=C(c1cccc(S(=O)(=O)Nc2ccccc2Cl)c1)N1CCN(C(=O)c2ccco2)CC1	inactive
Cc1cc(-c2csc(N)n2)c(C)n1Cc1ccccc1	inactive

SMILES	Potency
COc1ccc(NC(=O)CC2SC(N3CCCCC3)=NC2=O)cc1OC (configuration not stated)	inactive
CCN(C(=O)Cc1c(C(=O)O)n(CC)c2ccccc12)c1ccccc1C	inactive
O=S(=O)(Nc1ccc(-n2cnnn2)cc1)c1ccc(Cl)cc1	inactive
CN(C)CCN=c1cc(-c2ccccc2)oc2ccc(Cl)cc12	inactive
Cc1ccc(S/C(=N\S(=O)(=O)c2ccc(Cl)cc2)c2ccccc2)cc1	14.6 µM (active)
CC1CCN(Cc2nc(-c3ccc(Cl)cc3)no2)CC1	inactive
COc1cc(F)ccc1-c1cc(C(=O)NCC2CCCCC2)[nH]n1	inactive
COc1ccc(-c2nc(S(=O)(=O)c3ccccc3)c(N3CCCCC3)o2)cc1	23.1 µM (active)
COc1cccc(N2C(=O)CN(Cc3ccccc3)C2=S)c1	inactive
CCCN1C(=O)C(O)(CC(=O)c2ccc(CC)cc2)c2cc(Br)ccc21 (configuration not stated)	7.31 µM (active)
COc1ccc(/C=C(\NC(=O)c2ccc(OCC(C)C)cc2)C(=O)OCc2ccco2)cc1	20.6 µM (active)
Cc1ccc(C2(C)NC(=O)N(CC(=O)Nc3ccccc3C(=O)N3CCCCC3)C2=O)cc1 (configuration not stated)	inactive
C=CCSc1ccc(S(=O)(=O)N2CCN(C)CC2)cn1	inactive
CCc1c(C)nc2c(-c3ccccc3)c(C)nn2c1Nc1ccc(NC(C)=O)cc1	inactive
CCc1ccc(-c2nc(SCC(=O)NC3CCCC3)n[nH]2)cc1	25.9 µM (active)
CCc1cc(-c2n[nH]c(=S)n2CC(C)C)cs1	inactive
CCC1C(=O)NCCN1C(=O)c1ccc2nc(Cc3ccc(OC)cc3)oc2c1 (configuration not stated)	inactive
Cc1ccc2c(c1)C(c1ccccc1)N(C(=O)c1ccc(F)cc1)CC(=O)N2 (configuration not stated)	inactive
CCC(C)(C)n1nnnc1C(c1ccccc1OC)N1CCSCC1 (configuration not stated)	inactive
Cn1nnnc1SCC(=O)Nc1nc2ccccc2s1	inactive
